The panel holds about 83,000 compounds, 20% with a hit somewhere; the sample as a whole holds those more often.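 Cells were grown in 96-well plates and exposed to the test compound at a single concentration for 48 hours; results are reported as percent growth, with values below 10 considered active.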 Unmarked numbers belong to inactive results. Activity calls are given as the source filed them.
Legend:
Test in all cases: NCI-60 one-dose screen, 48 h (100 = growth as untreated, 0 = no growth, -100 = all killed)
NCI-H23 lung = details: 10 µM unless noted
NCI-H460 lung = details: 10 µM unless noted
786-0 renal = details: 10 µM unless noted
DU-145 prostate = details: 10 µM unless noted
MDA-MB-231 breast = details: 10 µM unless noted
SF-268 CNS = details: 10 µM unless noted
SF-539 CNS = details: 10 µM unless noted
UACC-257 melanoma = details: 10 µM unless noted
HCT-15 colon = details: 10 µM
PC-3 prostate = details: 10 µM unless noted
SK-MEL-5 melanoma = details: 10 µM unless noted
LOX IMVI melanoma = details: 10 µM unless noted
SK-MEL-28 melanoma = details: 10 µM unless noted
SN12C renal = details: 10 µM unless noted
NCI/ADR-RES ovarian = details: 10 µM unless noted
SW-620 colon = details: 10 µM unless noted
MCF7 breast = details: 10 µM unless noted
HCT-116 colon = details: 10 µM unless noted
HCC-2998 colon = details: 10 µM unless noted
KM12 colon = details: 10 µM unless noted

| Compound | growth (NCI-H23 lung) | growth (NCI-H460 lung) | growth (786-0 renal) | growth (DU-145 prostate) | growth (MDA-MB-231 breast) | growth (SF-268 CNS) | growth (SF-539 CNS) | growth (UACC-257 melanoma) | growth (HCT-15 colon) | growth (PC-3 prostate) | growth (SK-MEL-5 melanoma) | growth (LOX IMVI melanoma) | growth (SK-MEL-28 melanoma) | growth (SN12C renal) | growth (NCI/ADR-RES ovarian) | growth (SW-620 colon) | growth (MCF7 breast) | growth (HCT-116 colon) | growth (HCC-2998 colon) | growth (KM12 colon) |
| --- | --- | --- | --- | --- | --- | --- | --- | --- | --- | --- | --- | --- | --- | --- | --- | --- | --- | --- | --- | --- |
| CC(C)(C)N(Cc1ccccc1)N=O | 102% | 107% | 99% | 107% | 91.9% | 108% | 99% | 92.1% | 103% | 98.7% | 99.1% | 93.7% | 106% | 91.9% | 113% | 101% | 97.7% | 106% | 110% | 104% |
| CC12CCC3C(CC=C4CC(O)CCC43C)C1C/C(=C\N1CCOCC1)C2=O (stereo not given) | 111% | 108% | 104% | 110% | 106% | 109% | 108% | 101% | 99.9% | 96.4% | 99.1% | 105% | 106% | 102% | 106% | 105% | 92.2% | 101% | 114% | 108% |
| CC1(CF)NC(=O)NC1=O (stereo not given) | 103% | 112% | 97.6% | 116% | 99.1% | 104% | – | 97.2% | 105% | 101% | 114% | 100% | 111% | 94.3% | 107% | 106% | 92.7% | 103% | 102% | 106% |
| C=C=[CH][Sn]([c]1ccccc1)([c]1ccccc1)[c]1ccccc1 | -43.3% (active) | -78.8% (active) | -81.2% (active) | -91.1% (active) | -53.3% (active) | -69% (active) | -29.9% (active) | -37.2% (active) | -48.6% (active) | -50.5% (active) | -81.5% (active) | -77.2% (active) | -56.8% (active) | -73.5% (active) | – | -74.8% (active) | -52.5% (active) | -97.4% (active) | -67.2% (active) | -84.8% (active) |
| O=C(CCc1ccco1)NC1CCN(CC2(c3ccc(Cl)cc3)CCC2)CC1 | -22.6% (active) | 3.79% (active) | 20.4% | 24% | -6.18% (active) | 22.1% | 34.5% | -4.36% (active) | 18.7% | 1.34% (active) | -9.97% (active) | – | 30.1% | 5.58% (active) | 6.97% (active) | 14.7% | 2.88% (active) | 7.86% (active) | 11.4% | 1.4% (active) |
| Oc1c(Br)cc(Br)cc1Br.[Cu+2] | 104% | 103% | 115% | 108% | 111% | 105% | 107% | 101% | 108% | 103% | 102% | 89% | 101% | 110% | 105% | 99.2% | 101% | 98.4% | 95.8% | 98.1% |
| COc1ccc(NP2(=O)OCC(C)(N)CO2)cc1 (stereo not given) | 92% | 108% | 101% | 102% | 106% | 96.2% | 100% | 97.6% | 89.3% | 84.5% | 96.3% | 89.4% | 114% | 105% | 98.2% | 105% | 99.6% | 98.8% | 109% | 91.8% |
| CN(Cc1cccnc1)N=O | 96.3% | 103% | 107% | 108% | 103% | 95.5% | 96.8% | 95.7% | 100% | 95.9% | 103% | 93.5% | 108% | 102% | 100% | 98.2% | 95.9% | 93.1% | 112% | 102% |
| CC(C)(C)[Si](C)(C)OC1[C@@H](O[Si](C)(C)C(C)(C)C)[C@@H](CNC(=O)NC(=O)CF)O[C@H]1n1cnc2c(NC(=O)Nc3ccccc3)ncnc21 (stereo not given in full) | 64.7% | 4.01% (active) | 61.4% | 47.6% | 85.9% | 26.6% | 92.6% | – | 80.7% | 14.5% | – | 12.2% | 93.2% | 44.3% | 71% | 33.8% | 19% | 21.3% | 46.3% | 28.5% |

From PubChem BioAssay (NCI)
